An excerpt weighted towards active compounds, which were near 2.2% of everything screened.
V-ATPase pH – regulators of yeast V-ATPase proton pumping, primary screen, pHLuorin cytosolic pH fluorescence; S. cerevisiae; response, % at 10 µM; hit rate 0.37% among 350,000; AID 504577, 2011; in the data active = response mostly above about 7.3%, no sharp cut-off; inactive = mostly below about 5.4%; note: actives read high
VLA-4 inh – inhibition in human VLA-4 binding assay, primary screen, VLA-4 allosteric modulator project, MLPCN library, flow cytometry, VLA-4 expressing cells; Integrin alpha-4 (Homo sapiens), P13612; ligand binding flow cytometry; inhibition, % (about 7 µM as worked out from the volumes in the protocol); hit rate 0.2% among 330,000; AID 2557, 2010; in the data active = inhibition above about 50%
GASC-1 inh – inhibitors of GASC-1 histone demethylase, primary screen, biochemical, fluorescence, DELFIA europium. Lysine-specific demethylase 4C (Homo sapiens), Q9H3R0. GST-JMJD2C(1-420) H3K9me3 demethylation. inhibition, % at 2.35 µM. hit rate 0.069% among 330,000;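 active = more than half of a compound's replicate wells show inhibition beyond 50%, single wells judged on their own value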;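 note: signal counts dimethyl H3K9 product captured on neutravidin plate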
Target sequence (Q9H3R0 1-420 limits assumed): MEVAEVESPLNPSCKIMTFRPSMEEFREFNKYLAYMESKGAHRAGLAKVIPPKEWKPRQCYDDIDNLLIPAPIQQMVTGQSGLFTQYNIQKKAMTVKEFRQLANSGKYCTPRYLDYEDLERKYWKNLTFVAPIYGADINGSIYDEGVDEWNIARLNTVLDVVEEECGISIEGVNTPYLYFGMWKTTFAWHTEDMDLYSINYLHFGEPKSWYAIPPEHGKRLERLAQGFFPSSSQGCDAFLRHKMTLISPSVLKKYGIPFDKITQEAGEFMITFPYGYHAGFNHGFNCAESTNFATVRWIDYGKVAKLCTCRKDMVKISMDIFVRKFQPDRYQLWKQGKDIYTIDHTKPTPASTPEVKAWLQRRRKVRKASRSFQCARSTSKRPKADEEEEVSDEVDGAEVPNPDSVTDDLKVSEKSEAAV
Exocytosis inh – LAMP-1 surface exposure blockers, TALL-104 cells – cell-based, flow cytometry, MLPCN library, primary screen. TALL-104 LAMP-1 surface exposure; cells stimulated with thapsigargin and PMA. inhibition, % at 10 µM. hit rate 0.66% among 360,000. AID 651702, 2012;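 active = inhibition above about 55%, limit read from the data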
HTR2A ag – mouse Htr2a agonists via beta-arrestin recruitment, primary screen, cell-based, luminescence | hit rate 0.66% among 360,000 | CHO-K1 mHTR2A beta-arrestin complementation; percent of 30 µM serotonin response | activation, % at 7.6 µM | 5-hydroxytryptamine receptor 2A (Mus musculus), P35363;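 active = activation above a run cutoff, the mean activation of all tested compounds plus 3 SD, cut at about 14% in these data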
MEX-5 binding – MEX-5 zinc finger RNA-binding disruptors – biochemical, C. elegans, fluorescence polarization, MLPCN library, primary screen. Zinc finger protein mex-5 (Caenorhabditis elegans), Q9XUB2. MEX-5/FITC-TCR2 RNA binding; active compounds read low. activity score (negative = inhibition of binding), % at 10 µM. hit rate 0.38% among 300,000. AID 1832, 2009;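 active = inhibition past about -25% in most replicates, and total fluorescence under double the plate's negative control median, limit read from the data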
VLA-4 allo CP – retest of VLA-4 allosteric modulators, confirmation, cell-based, cherry-picked plates, U937, HUTS-21 LIBS antibody; U937 cells, HUTS-21 LIBS mAb binding, flow cytometry; LDV ligand present at threefold Kd; hit rate 2% among 1,300; inhibition, % at 6.7 µM; AID 2813, 2010; shares compounds with VLA-4 inh; in the data active = inhibition above about 40%
A number is an active result; 0 = inactive; ? = inconclusive; - = no result shown.

SMILES	V-ATPase pH	VLA-4 inh	GASC-1 inh	Exocytosis inh	HTR2A ag	MEX-5 binding	VLA-4 allo CP
Cc1ccc(S(=O)(=O)N2CCC3(CC2)CC(=O)c2ccccc2O3)cc1	0	0	0	0	0	0	-
CCCCn1c(N)c(N(C)C(=O)c2cn(-c3ccccc3)nc2-c2ccccc2)c(=O)[nH]c1=O	0	0	0	0	0	-	-
Cn1c(N)c(C(=O)c2ccc(Cl)cc2)c(=O)n(C)c1=O	0	0	0	0	0	0	-
CCCOc1ccc(-c2cc(C(=O)NCC3CCCO3)c3ccccc3n2)cc1 (centres undefined)	0	0	0	0	0	0	0
O=C(CCNC(=O)c1ccccc1)Nc1ccc(F)c(Cl)c1	0	54	0	0	0	0	0
O=C(c1nn2c(C(F)(F)F)cc(-c3ccco3)nc2c1Br)N1CCCc2ccccc21	0	0	0	0	0	0	-
Cc1ccccc1NC(=O)c1ccc2nc(N3CCOCC3)sc2c1	0	0	0	0	0	0	0
COC(=O)c1c(C(=O)OC)c(-c2ccc(F)cc2)n2c1CS(=O)(=O)C2	0	0	?	0	0	0	0
O=C(NCCCn1ccnc1)c1ccc(-c2ccccc2)cc1	0	0	0	0	0	0	0
CCc1nc2ccc(C(=O)Nc3cc(-c4ccccc4)ccc3OC)cn2c1N(CC)Cc1cccc(Br)c1	-	-	-	0	0	-	-
COc1ccc(C2c3ccc4ccccc4c3Oc3ncn(CCCN(C)C)c(=N)c32)cc1 (centres undefined)	0	0	0	0	0	0	0
CCCCNC(=O)C1(C)CCN1C(=O)c1ccc2ccccc2n1 (centres undefined)	-	-	-	0	0	-	-
COc1ccc2cc1Oc1ccc(cc1)CC1c3c(cc(OC)c4c3Oc3cc5c(cc3O4)CCNC5C2)CCN1C (centres undefined)	0	52	0	0	0	0	0
O=C(Nc1ccc(Cl)c(Cl)c1)OCc1cnc(Cl)s1	0	0	0	0	0	0	0
C[C@H]1CN([C@@H](C)CO)C(=O)c2cccc(NS(=O)(=O)c3ccc(F)cc3)c2O[C@H]1CN(C)S(=O)(=O)c1cn(C)cn1	0	0	0	0	0	-	-
COC(=O)c1ccc(NC(=S)N2CCC(C(N)=O)CC2)cc1	0	0	0	0	0	0	0
CC1(C)C(C(=O)O)N2C(=O)C(NC(=O)Cc3ccccc3)C2S1=O (centres undefined)	0	59	0	0	0	0	0
COC(=O)c1ccc(C2CC(=O)Nc3cc(OC)c(OC)c(OC)c32)cc1 (centres undefined)	0	0	0	0	0	0	0
Cc1c(C)c2c(OCC(=O)N[C@@H](Cc3ccccc3)C(=O)O)cc3c(c2oc1=O)CCC(C)(C)O3	0	64	0	0	0	0	0
CN(CC(=O)NCC1CCCCC1)CC(=O)Nc1ccccc1Br	0	0	0	0	0	-	-
COc1cnc(NS(=O)(=O)c2ccc(N)cc2)nc1	0	59	0	0	0	0	0
CN(CC(=O)Nc1cccc(F)c1)C(=O)CCCn1c(=O)oc2ccccc21	0	0	0	0	0	0	-
O=C(NN1C(=O)c2ccccc2NC1c1ccc([N+](=O)[O-])o1)c1ccc(Br)cc1 (centres undefined)	0	0	0	0	0	0	-
NC(=O)CC(NC(=O)c1cccc(Br)c1)c1ccc(N2CCC(N3CCCCC3)CC2)c([N+](=O)[O-])c1 (centres undefined)	0	56	0	0	0	0	0
CCOC(=O)C1(C)CCCCN1C(=O)c1ccoc1 (centres undefined)	-	-	-	0	0	-	-
COC(=O)Cn1cc(S(=O)(=O)NCc2ccc(C)cc2)c2cc([N+](=O)[O-])ccc21	0	0	0	0	0	0	-
Cc1ccccc1-c1ccc(=O)n(CC(=O)Nc2ccc(C(=O)N3CCCC3)cc2)n1	0	0	0	0	0	0	-
COC(=O)c1ccn(CSc2c(F)c(F)cc(F)c2F)n1	0	0	0	0	0	-	-
Cc1cc(C(=O)N2CCN(C(=O)c3ccco3)CC2)ccc1[N+](=O)[O-]	0	51.0	0	0	0	0	0

Assay outcomes (PubChem BioAssay)
